In all, about 2,100 compounds went through this assay and about 760 (36%) were called active.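 Rule for the calls: active = thallium-flux fluorescence traces judged by eye to show enhanced or reduced glutamate response, manual score 1 or -1, so both directions (some results past the limit were not filed as active); inactive = the rest, including fluorescent or raised-baseline compounds.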 Only a sample is shown.
Assay: thallium influx changes without GIRK channels – cell-based, HEK-293 rmGlu8, no GIRK, thallium flux, counter-screen for GIRK activator project, confirmation (AID 623868);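 note: extra codes mark interference with 3 for fluorescent and 4 for baseline rise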
Settings: thallium flux fluorescence, at 10 µM, actives lie on both sides, codes: 1 enhancer, -1 blocker, 0 none, thallium stimulus containing EC20 glutamate

Row | SMILES | manual score
1 | Cc1ccc(/C=N\NC(=O)c2cc([N+](=O)[O-])cc([N+](=O)[O-])c2)o1 | 1 (active)
2 | Cc1ccccc1N=Nc1c(C)[nH]n(C(N)=S)c1=O | 1 (active)
3 | C=C(C)C1CC=C(C)/C(=N/NC(=O)COc2ccc(C)cc2)C1 (configuration not stated) | 0 (inactive)
4 | COc1ccc(C2c3ccc4ccccc4c3Oc3ncn(CCN4CCOCC4)c(=N)c32)cc1 (configuration not stated) | 0 (inactive)
5 | CCc1ccc(NC(=S)NNC(=O)c2ccccc2OC(F)F)cc1 | 1 (active)
6 | O=c1c2c(nc3c(-c4ccc(Cl)cc4)c[nH]n13)CCCC2 | 1 (active)
7 | Fc1cccc(-n2c(-c3ccco3)nc3nc4ccccc4nc32)c1 | 0 (inactive)
8 | Cc1nnc2n(C3CCCCC3)c(=O)c3c4c(sc3n12)COC(C)(C)C4 | -1 (active)
9 | C=CCN(CC=C)C(=S)NC(=O)/C=C/c1ccc(C)cc1 | 1 (active)
10 | CCN1CCCC1CNC(=O)C1CCN(Cc2nc(-c3cccc(Br)c3)oc2C)CC1 (configuration not stated) | 0 (inactive)
11 | COC(=O)CSC1=NS(=O)(=O)c2ccccc21 | 0 (inactive)
12 | CCCc1nc2ccccc2c(=O)n1/N=C/c1c(C)[nH]n(-c2ccc(C)cc2)c1=O | 1 (active)
13 | O=C(CC(=O)c1ccccc1O)c1cccc(F)c1 | 1 (active)
14 | C/C(=N\O)C(C)NC(=O)c1ccccc1 (configuration not stated) | 0 (inactive)
15 | Cc1nc2ccccn2c1-c1csc(NCc2ccco2)n1 | -0.5 (inactive)
16 | Clc1cccc(-c2ccc(/C=N/n3cnnc3)o2)c1Cl | 0 (inactive)
17 | CCc1c(O)nc(SCC(=O)Nc2ccc(OC)cc2)n(C2CCCCC2)c1=O | 0 (inactive)
18 | CCN(CC)S(=O)(=O)c1cc(NC(=O)Cn2cnc3ccccc3c2=O)ccc1C | 0 (inactive)
19 | COc1ccc(C2=Nn3c(nnc3C3CCCCC3)SC2)cc1OC | -1 (active)
20 | COc1ccc(/C=C/C(=O)c2cc(Br)ccc(=O)c2O)cc1 | 1 (active)
21 | CN(C)c1nc2n(c(=O)n1)C(C#N)CS2 (configuration not stated) | 0 (inactive)
22 | COc1cccc(N(CC(=O)Nc2cccc(C(C)=O)c2)S(C)(=O)=O)c1 | 0 (inactive)
23 | COC(=O)c1ccc(C(=O)OC)c(NC(=O)CSc2nc(-c3ccco3)cc(C(F)(F)F)n2)c1 | 0 (inactive)

Row | SMILES | manual score
24 | COC(=O)c1cc(OC)c(OC)cc1NC(=O)Nc1ccc(OC)cc1OC | 0 (inactive)
25 | COc1ccc(CNc2nc(-c3cccnc3)nn2C(=O)c2ccco2)cc1 | -1 (active)
26 | CN(C)Cc1c(O)c(Cl)cc2c3c(c(=O)oc12)CCCC3 | 0 (inactive)
27 | C/C(=N\NC(=S)Nc1cccc(C)c1)c1cccc(N)c1 | 1 (active)
28 | COc1ccc2nc(/N=C/c3c(C)[nH]n(-c4ccc(C)cc4C)c3=O)sc2c1 | 1 (active)
29 | C/C(=N\NC(N)=S)c1ccc(Cl)s1 | 0.5 (inactive)
30 | CC1CCCN(Cc2cccc(Oc3ccccc3)c2)C1 (configuration not stated) | 0 (inactive)
31 | O=C(Nc1ccc(Cl)cc1)NC1CCCCC1Cc1ccco1 (configuration not stated) | 0 (inactive)
32 | O=C(Nc1ncc(Br)s1)C(Cc1ccccc1)n1cccc1 (configuration not stated) | 1 (active)
33 | O=C(NNC(=O)c1cccnc1SCc1cccc([N+](=O)[O-])c1)c1cccnc1 | 0 (inactive)
34 | CCCOC(=O)c1ccc(NC(=O)c2ccoc2C)cc1 | 0 (inactive)
35 | Cc1ccnc(NC(=S)NC(=O)c2cccs2)c1 | 1 (active)
36 | S=c1[nH]nc(CSCc2ccc(Cl)cc2Cl)n1-c1ccccc1 | 0 (inactive)
37 | COc1ccc(Cl)cc1C(=O)CSc1nnnn1C1CCCC1 | 0 (inactive)
38 | COc1ccc(N2CCN(c3nc4c(c(=O)n(C)c(=O)n4C)n3Cc3ccccc3)CC2)cc1 | 0 (inactive)
39 | O=C1CC(C(F)(F)C(F)(F)C(F)(F)F)=Nc2ccccc2N1 | 0 (inactive)
40 | CC(=C/c1ccccc1)/C=N/n1c(-c2ccco2)n[nH]c1=S | 1 (active)
41 | C/C(CC(C)(C)C1CCCCC1)=N\NC(N)=S | 0 (inactive)
42 | CC(C)(C)C(=O)Nc1nc2c(s1)COc1ccccc1-2 | -0.5 (inactive)
43 | O=C(c1cnn2c(C(F)(F)F)cc(-c3cccs3)nc12)N1CCN(Cc2ccccc2)CC1 | 0 (inactive)
44 | Cc1ccccc1CNC(=O)Nc1cccs1 | 0 (inactive)
45 | O=C(NC(=S)Nc1ccc(N2CCOCC2)c(Cl)c1)c1cncc(Br)c1 | 1 (active)
46 | CCNC(=S)N/N=C1\CCCCc2ccccc21 | 0.5 (inactive)

Row | SMILES | manual score
47 | O=C(NCCCN1CCN(c2cccc(Cl)c2)CC1)c1cccc(N2CCCC2=O)c1 | 0 (inactive)
48 | CC(C)NC(=O)/C(=C/c1ccco1)c1ccccc1 | 0 (inactive)
49 | O=C(/C=C/c1cccs1)NC(=S)NNC(=O)Cc1cccs1 | 1 (active)
50 | CCc1cc(C(N)=O)c(NC(=O)c2ccc(OC)cc2)s1 | 0 (inactive)
51 | Cc1ccc(-c2n[nH]c(=S)n2/N=C/c2ccc(C)s2)cc1 | 1 (active)
52 | O=C(NC(=S)Nc1ccccc1N1CCCC1)c1ccc(-c2cccc([N+](=O)[O-])c2)o1 | 0.5 (inactive)
53 | CCOC(=O)N1CCN(c2c(F)cc3[nH]c(=S)[nH]c3c2Br)CC1 | 0 (inactive)
54 | O=C(NNC(=O)c1sccc1-n1cccc1)c1cccc(Cl)c1 | 1 (active)
55 | CCCOC(=O)NC(CC)COC(=O)Nc1cccc(C)c1C (configuration not stated) | 0 (inactive)
56 | O=C(COc1ccccc1)NC(=S)N1CCc2ccccc21 | 1 (active)
57 | O=C(NC(=S)N1CCN(c2c(Cl)cccc2[N+](=O)[O-])CC1)c1cccs1 | 1 (active)
58 | Clc1cccc(CSc2nnc(-c3ccccn3)n2Cc2ccco2)c1 | -0.5 (inactive)
59 | CCOC(=O)c1ccccc1Nc1cn(C(C)=O)c2ccccc12 | 0 (inactive)
60 | Cc1ccc(NC(=O)C(c2ccccc2)C2CCCC2)cc1 (configuration not stated) | 0 (inactive)
61 | C/C(=N\NC(=O)c1ccccc1)c1nc2ccccc2n1C | 0 (inactive)
62 | CCOC(=O)c1c(C)[nH]c2c1cc(O)c1ccccc12 | 0 (inactive)
63 | N#CC(C#N)=C1C=C2C=C(N3CCCCC3)CCC2CC1 (configuration not stated) | 3 (inactive)
64 | O=C(Nc1ccccc1)Nc1nccs1 | -0.5 (inactive)
65 | CC(O)c1nc2ccccc2n1C1CCCCC1 (configuration not stated) | 0 (inactive)
66 | O=C(NC(=S)Nc1ccc(N2CCCCC2)cc1)c1ccco1 | 1 (active)
67 | O=C(c1cccc(F)c1)N1CCN(C(=O)c2cc(-c3ccc(Cl)cc3Cl)on2)CC1 | 0 (inactive)

Reference: PubChem BioAssay AID623868 (Vanderbilt High Throughput Screening Facility, 2012)
